Compound activity from PubChem BioAssay.
Glioma ERSR ind: inducers of ER stress response in human glioma cells; 0.02% of 420,000 active; U87-MG GRP78 promoter luciferase reporter, 16 h; Potency, µM, inactives show at the highest dose activation, most hits filed as activators; active = well fitted activation curve with a large enough effect; inconclusive = small, poorly fitted or top-dose-only effect; inactive = no such curve, though single readings can be large or run the other way; also: potency is read from the fitted curve at half-maximal effect; series mostly up to about 76 µM; % of control where 0% means no effect; nearly all actives have a fitted effect of over 35% in size
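Stably transfected U87-MG glioma cells carrying a GRP78-based luciferase sensor; 16 h compound incubation. Luminescence end-point read 10 min after Bright-Glo addition at room temperature.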
hERG WT inh: blocks the wildtype human KCNH2 potassium channel | 0.37% of 340,000 active | Q12809 | U2OS, BacMam KCNH2, thallium flux FluxOr; stronger effect = lower value | activity change, % at 1.84 µM;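 active = maximum activity change below -70%; inconclusive = maximum activity change between -70% and -50%; inactive = maximum activity change above -50%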; also: % is scaled to controls: 0 for no effect and ±100 for the full control effect
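U2OS cells were transduced with wild-type KCNH2 virus (2.03 x 10^8 / mL) for 4 h at room temperature, then cultured overnight at 37 C. Thallium flux was read with FluxOr dye. Rate constants were normalized to DMSO controls.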
TSG101-PTAP inh: blocks PTAP/TSG101 interaction to inhibit HIV-1 budding. Q99816. 340,000 tested, under 10 active. Fluorescence polarization, FITC-PTAP peptide / Tsg101 binding. Potency, µM (top dose mostly 115 µM), without a hit: top-dose activity change, negative = inhibition, actives largely listed as inhibitors. AID 493005; active = well fitted inhibition curve with a large enough effect in the main read-out, with a control signal flat, not every such curve was filed as active; inconclusive = small, poorly fitted or top-dose-only effect, or effect the other way, or a change in a side signal; inactive = no such curve, though single readings can be large or run the other way; also: potency is read from the fitted curve at half-maximal effect; % of control where 0% means no effect
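Compounds were pin-transferred onto Tsg101 binding domain (10 uM final) in HEPES pH 7.5 buffer, then FITC-PTAP peptide was added at 50 nM final. After 20 min at RT, polarization reported peptide displacement across a qHTS concentration series.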
KCNH2 3.1 inh: blocks the human KCNH2 3.1 channel isoform; activity change, % (tested at about 1.8 µM); U2OS KCNH2 3.1, thallium flux FluxOr; stronger effect = lower value; AID 720553; 0.95% of 340,000 active;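 active = maximum activity change below -70%; inconclusive = maximum activity change from -70% to -50%; inactive = maximum activity change above -50%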;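 also: thallium influx rate constant from kinetic fluorescence after stimulation buffer; % is scaled to controls: 0 for no effect and ±100 for the full control effect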
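Thallium flux read-out: FluxOr dye with Red40 quencher in HBSS/HEPES, 45 min at RT. Rate constants from kinetic reads were normalized to positive and negative DMSO controls. Cells: U2OS virally expressing the 3.1 isoform.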
TRPML1 ag: agonists of human TRPML1 channel. Q9GZU1. TRPML1-expressing cells, Ca2+ dye fluorescence, FDSS. activation, % (test concentration not listed). 0.12% of 410,000 active. AID 624414; in the data active = activation above about 50%; inconclusive = mostly about 30% to 49%; also: 0% is about no effect
Target sequence (Q9GZU1 whole entry, looked up): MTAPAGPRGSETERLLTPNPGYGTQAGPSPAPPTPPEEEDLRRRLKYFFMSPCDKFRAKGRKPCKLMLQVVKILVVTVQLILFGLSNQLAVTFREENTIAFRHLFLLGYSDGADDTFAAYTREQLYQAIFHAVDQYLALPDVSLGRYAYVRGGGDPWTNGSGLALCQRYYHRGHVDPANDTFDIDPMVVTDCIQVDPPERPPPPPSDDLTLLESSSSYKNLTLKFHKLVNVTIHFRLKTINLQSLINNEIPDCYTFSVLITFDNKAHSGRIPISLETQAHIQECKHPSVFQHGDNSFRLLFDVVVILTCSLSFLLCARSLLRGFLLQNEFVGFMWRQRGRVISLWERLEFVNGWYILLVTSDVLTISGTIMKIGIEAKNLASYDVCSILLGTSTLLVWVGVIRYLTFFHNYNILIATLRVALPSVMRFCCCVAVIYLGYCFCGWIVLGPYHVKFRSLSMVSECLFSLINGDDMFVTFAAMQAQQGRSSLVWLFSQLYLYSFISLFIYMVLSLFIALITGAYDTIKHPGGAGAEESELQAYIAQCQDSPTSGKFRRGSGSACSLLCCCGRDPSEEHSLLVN
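Tet-induced TRPML1-DL cells, 1,500 per well, cultured overnight, were loaded with a no-wash Ca2+ dye for 45–90 min. Calcium fluorescence was recorded on the FDSS for 110 s after compound addition, before the EC80 agonist (4 uM 54-4) was added.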
TRPML1 blocker: blocks the human TRPML1 channel. Q9GZU1. TRPML1-inducible cells, Ca2+ dye fluorescence, FDSS; stronger effect = lower value; inhibition of EC80 agonist-evoked calcium signal. activity change, negative = inhibition, % (no concentration beside the values). 0.02% of 390,000 active. AID 624415; in the data active = activity change below about -50%; inconclusive = between about -30% and that limit;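 also: stimulus is agonist 54-4 at its EC80 concentration; % is scaled to controls: 0 for no effect and ±100 for the full control effect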
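TRPML1-DL cells, Tet-induced overnight (~16 h, 37 °C) at 1,500 cells/well, were loaded with Ca8 no-wash dye plus quencher for 45-90 min at room temperature. Compounds were pinned during FDSS kinetic reading; agonist 54-4 at EC80 (4 uM final) then added.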
Starred values were filed as active, the others as inactive; ! = not active in a repeat. In the library only some 1% were active in any assay of this set; here they are far more common.

What do the screens show for `CC1CCN(c2nnc(-c3cccs3)c3ccccc23)CC1`?
Glioma ERSR ind: 5%; hERG WT inh: -3; TSG101-PTAP inh: -4%; KCNH2 3.1 inh: -85*; TRPML1 ag: 0; TRPML1 blocker: 52

What do the screens show for `Cc1cc(C)n2ncc(C(=O)NCc3ccccc3)c2n1`?
Glioma ERSR ind: -2%; hERG WT inh: -5; TSG101-PTAP inh: -2%; KCNH2 3.1 inh: -87*; TRPML1 ag: 4; TRPML1 blocker: 4

Results for O=C(c1cccnc1)C1CCCN(Cc2ccc3c(c2)CN(C(=O)c2cnccn2)CCO3)C1 (stereo not drawn) ?
Glioma ERSR ind: -4%

What do the screens show for `Cc1nn(-c2ccccc2)c(C)c1CC(=O)NCC1Cc2cc(F)cc(-c3cccnc3)c2O1` (stereo not drawn)?
Glioma ERSR ind: -1%

Results for COCC1CCCN(Cc2ccc3c(c2)CN(C(=O)c2cccnc2OC)CCO3)C1 (stereo not drawn) ?
Glioma ERSR ind: 0%

What do the screens show for `Cc1[nH]c2ccc(C(=O)NCCN3CCOCC3)cc2c1C`?
Glioma ERSR ind: -1%; hERG WT inh: -1; TSG101-PTAP inh: -1%; KCNH2 3.1 inh: -100*; TRPML1 ag: 0; TRPML1 blocker: 5

Results for Cc1ccccc1NCC(=O)N=Nc1c(O)[nH]c2ccc([N+](=O)[O-])cc12 ?
Glioma ERSR ind: -3%; hERG WT inh: 2; TSG101-PTAP inh: -8%; KCNH2 3.1 inh: 15; TRPML1 ag: 1; TRPML1 blocker: 2

Results for O=C(NC1CCCCCCC1)c1ccc(Br)o1 ?
Glioma ERSR ind: 1%; hERG WT inh: -11; TSG101-PTAP inh: -4%; KCNH2 3.1 inh: -199*; TRPML1 ag: -1; TRPML1 blocker: 5

How did CCN1CCN(C(=O)/C(=C/c2cccs2)NC(=O)c2ccc(C)c(C)c2)CC1 do in these assays?
Glioma ERSR ind: -3%; hERG WT inh: -100*; TSG101-PTAP inh: -8%; KCNH2 3.1 inh: 12; TRPML1 ag: 1; TRPML1 blocker: -2

How did Cn1nccc1C(=O)NCC1CCC2(CCN(Cc3cccc4ncccc34)CC2)O1 (stereo not drawn) do in these assays?
Glioma ERSR ind: -5%

Results for COc1ccccc1C1CN=NC12CCCc1ccccc1C2=O (stereo not drawn) ?
Glioma ERSR ind: -6%; hERG WT inh: 1; TSG101-PTAP inh: -9%; KCNH2 3.1 inh: -4; TRPML1 ag: 3; TRPML1 blocker: 26

What do the screens show for `CCN1/C(=C/c2ccc3cc(C)ccc3[n+]2CC)Sc2ccc3sccc3c21`?
Glioma ERSR ind: -1%; hERG WT inh: -12; TSG101-PTAP inh: 3%; KCNH2 3.1 inh: 4

Results for Cc1ccc(CNc2nc(CN3CCN(C=O)CC3)nc3ccccc23)o1 ?
Glioma ERSR ind: -4%

How did Cc1ccc(Cl)cc1N1CCN(CC(O)COC(C)C)CC1 (stereo not drawn) do in these assays?
Glioma ERSR ind: -5%; hERG WT inh: 28; TSG101-PTAP inh: 0%; KCNH2 3.1 inh: -77*

Results for COc1ccc(Cl)cc1N(C)c1nc(N2CCN(S(=O)(=O)c3ccc(C)cc3)CC2)c2ccccc2n1 ?
TRPML1 ag: -1

How did C=CCn1c(CCNC(=O)c2cccs2)nnc1SCC(=O)c1ccc(Cl)cc1 do in these assays?
Glioma ERSR ind: -3%; hERG WT inh: 26; TSG101-PTAP inh: -5%; KCNH2 3.1 inh: -98*; TRPML1 ag: 4; TRPML1 blocker: -1

What do the screens show for `CCC(c1ccccc1)c1nnc(NC(=O)c2ccco2)s1` (stereo not drawn)?
Glioma ERSR ind: 0%; hERG WT inh: 0; TSG101-PTAP inh: 1%; KCNH2 3.1 inh: -117*; TRPML1 ag: -1; TRPML1 blocker: -10
